Our source for the outcome, inhibition and potentiation values is PubChem BioAssay.

Assay [1] concerns TRPC4 beta (transient receptor potential cation channel C4), mouse. The assay is described as follows: TRPC4 cation channel opening, retest – cell-based, Fluo4 calcium, HEK293 TRPC4beta/mu-opioid, duplicates, 10 µM, confirmation (AID 2426;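 active = fluorescence ratio normalized to control raised more than 50% in primary screen plus both repeat runs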). The following applies: Fluo4 calcium fluorescence, at 10 µM; active compounds read high.
Assay [2] concerns transient receptor potential cation channel C4 beta (TRPC4), mouse. The assay is described as follows: TRPC4 cation channel opening, second retest – cell-based, second round, Fluo4, HEK293 TRPC4beta/mu-opioid, 1 µM, confirmation (AID 2461;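 active = primary screen active and over 50% activation in each of two duplicate runs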). The following applies: Fluo4 calcium fluorescence, at 1 µM; active compounds read high.
The test system of assay [3] is TRPC4 (transient receptor potential cation channel C4 beta), mouse. The experiment in a line: potentiation of DAMGO EC20 TRPC4 response – cell-based, second round, Fluo-4, HEK293 TRPC4beta/mu-opioid, 1 µM, confirmation (AID 2554). The following applies: DAMGO EC20, Fluo-4 calcium flux, at 1 µM; active compounds read high. On the technique in general: Calcium flux is commonly read through the fluorescence of an indicator in the cells.

In assay [4] the test system is TRPC4 beta (transient receptor potential cation channel C4), mouse. The experiment in a line: potentiation of DAMGO EC20 TRPC4 response – cell-based, Fluo-4, HEK293 TRPC4beta/mu-opioid, confirmation (AID 2555;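 active = primary screen hit whose calcium fluorescence ratio, in both repeats, exceeds the weak agonist control mean by 3 SD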). The note with it: DAMGO EC20, Fluo-4 calcium flux, at 10 µM; active compounds read high.
Assay [5] addresses Short transient receptor potential channel 4 (Mus musculus) (UniProt Q9QUQ5). The experiment in a line: blockers of DAMGO-evoked TRPC4 calcium flux – cell-based, Fluo4, HEK293 TRPC4beta/mu-opioid, confirmation (AID 2636;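 active = calcium signal cut by more than 3 SD below the full-agonist control yet still positive, in both repeats and the earlier primary screen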). The following applies: at 10 µM; active compounds read high.
Assay [6] shares this target. The assay is described as follows: blockers of DAMGO-evoked TRPC4 calcium flux – cell-based, second round, Fluo4, HEK293 TRPC4beta/mu-opioid, 1 µM, confirmation (AID 2637;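 active = calcium signal ratio cut to more than 3 SD under the fully stimulated control mean yet still positive, in both repeats and the primary screen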). The note with it: at 1 µM; active compounds read high.
The target is the same in assay [7]. The experiment in a line: calcium entry via TRPC4 opening agents – cell-based, HEK293 TRPC4/mu-opioid, Fluo-4 calcium, dose response (AID 434937;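 active = primary screen activator hit with a dose response curve and TRPC4 channel activation at any tested dose; inactive = no activation, no dose response, or not a primary hit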).
For assay [8] the target is unchanged. The assay is described as follows: potentiation of DAMGO-evoked TRPC4 calcium signal – cell-based, HEK293 TRPC4/mu-opioid, Fluo-4 calcium, EC20 DAMGO, dose response (AID 434941;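 active = earlier screen potentiator hit that boosts the TRPC4 ion channel at some dose, with a dose response; inactive = no potentiation, no dose response, or not a prior hit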;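 also: calcium entry triggered by an EC20 dose of DAMGO at the co-expressed mu-opioid receptor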).
The target in assay [9] is Short transient receptor potential channel 6 (Mus musculus) (UniProt Q61143). The experiment in a line: TRPC6 blockade by TRPC4 inhibitor hits – cell-based, HEK293, membrane potential dye, duplicate, selectivity assay for TRPC4 inhibitor project, confirmation (AID 434948;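 active = active in primary screen and both duplicates, each dropping signal beyond three positive-control SD with fluorescence still positive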). The following applies: HEK293 TRPC6, membrane potential dye fluorescence, at 10 µM, stimulated with maximal-effect acetylcholine; active compounds read high.
Chain of Short transient receptor potential channel 6 (Mus musculus) (Q61143 whole entry, looked up): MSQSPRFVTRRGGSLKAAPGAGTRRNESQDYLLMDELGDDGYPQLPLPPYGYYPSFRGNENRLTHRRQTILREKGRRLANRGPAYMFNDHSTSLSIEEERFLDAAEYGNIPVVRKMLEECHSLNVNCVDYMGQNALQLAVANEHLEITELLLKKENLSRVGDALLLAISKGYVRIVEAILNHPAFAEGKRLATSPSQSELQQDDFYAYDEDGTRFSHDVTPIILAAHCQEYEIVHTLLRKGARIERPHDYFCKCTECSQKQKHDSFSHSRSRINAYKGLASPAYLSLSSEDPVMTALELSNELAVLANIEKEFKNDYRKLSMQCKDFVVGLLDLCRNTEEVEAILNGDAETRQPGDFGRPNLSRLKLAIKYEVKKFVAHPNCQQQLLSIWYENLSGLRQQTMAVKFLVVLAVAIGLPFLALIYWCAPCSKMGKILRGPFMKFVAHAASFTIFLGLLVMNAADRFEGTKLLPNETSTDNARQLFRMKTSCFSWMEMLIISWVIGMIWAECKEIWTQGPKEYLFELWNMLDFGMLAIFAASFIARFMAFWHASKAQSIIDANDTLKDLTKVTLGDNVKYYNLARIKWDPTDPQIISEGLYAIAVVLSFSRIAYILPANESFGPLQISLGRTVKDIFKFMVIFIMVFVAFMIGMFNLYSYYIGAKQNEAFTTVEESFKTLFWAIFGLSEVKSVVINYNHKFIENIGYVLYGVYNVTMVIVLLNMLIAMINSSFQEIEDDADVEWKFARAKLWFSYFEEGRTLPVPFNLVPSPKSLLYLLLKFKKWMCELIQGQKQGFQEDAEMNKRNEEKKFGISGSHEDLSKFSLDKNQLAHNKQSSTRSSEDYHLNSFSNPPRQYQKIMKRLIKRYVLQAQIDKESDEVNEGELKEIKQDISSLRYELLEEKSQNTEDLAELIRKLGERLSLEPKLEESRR

Assay [10] shares this target. The assay is described as follows: TRPC6 opening by TRPC4 activator hits – cell-based, HEK293, membrane potential dye, duplicate, selectivity assay for TRPC4 activator project, confirmation (AID 434950;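 active = membrane potential signal rise above negative control mean plus 3 SD in both duplicates, also active in the earlier TRPC4 screen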). The note with it: HEK293 TRPC6, membrane potential fluorescence, at 10 µM; activation: active compounds read high; outcome: activation.
The target is the same in assay [11]. The assay is described as follows: positive modulators of mouse TRPC6 channel – HEK293 cells, membrane potential dye, duplicate, selectivity assay for TRPC4 potentiator project, confirmation (AID 434952;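 active = compound raising the membrane signal above positive-control mean plus 3 SD in both repeats, and a primary screen hit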). The following applies: HEK293 TRPC6, membrane potential dye fluorescence, at 10 µM, maximal acetylcholine added after compound; active compounds read high.
Assay [12] deals with Short transient receptor potential channel 4 (Mus musculus) (UniProt Q9QUQ5). The assay is described as follows: calcium flux activators in TRPC4/5HT1a cells, counter-screen for TRPC4 activator project, cell-based, second counter screen, HEK293 TRPC4/5HT1a, Fluo-4 (AID 434977;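 active = calcium signal rise above buffer-control mean plus 5 SD in both duplicates, and also a hit in the primary screen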). The note with it: Fluo-4 calcium flux, at 10 µM; active compounds read high.
Chain of Short transient receptor potential channel 4 (Mus musculus) (Q9QUQ5 whole entry, looked up): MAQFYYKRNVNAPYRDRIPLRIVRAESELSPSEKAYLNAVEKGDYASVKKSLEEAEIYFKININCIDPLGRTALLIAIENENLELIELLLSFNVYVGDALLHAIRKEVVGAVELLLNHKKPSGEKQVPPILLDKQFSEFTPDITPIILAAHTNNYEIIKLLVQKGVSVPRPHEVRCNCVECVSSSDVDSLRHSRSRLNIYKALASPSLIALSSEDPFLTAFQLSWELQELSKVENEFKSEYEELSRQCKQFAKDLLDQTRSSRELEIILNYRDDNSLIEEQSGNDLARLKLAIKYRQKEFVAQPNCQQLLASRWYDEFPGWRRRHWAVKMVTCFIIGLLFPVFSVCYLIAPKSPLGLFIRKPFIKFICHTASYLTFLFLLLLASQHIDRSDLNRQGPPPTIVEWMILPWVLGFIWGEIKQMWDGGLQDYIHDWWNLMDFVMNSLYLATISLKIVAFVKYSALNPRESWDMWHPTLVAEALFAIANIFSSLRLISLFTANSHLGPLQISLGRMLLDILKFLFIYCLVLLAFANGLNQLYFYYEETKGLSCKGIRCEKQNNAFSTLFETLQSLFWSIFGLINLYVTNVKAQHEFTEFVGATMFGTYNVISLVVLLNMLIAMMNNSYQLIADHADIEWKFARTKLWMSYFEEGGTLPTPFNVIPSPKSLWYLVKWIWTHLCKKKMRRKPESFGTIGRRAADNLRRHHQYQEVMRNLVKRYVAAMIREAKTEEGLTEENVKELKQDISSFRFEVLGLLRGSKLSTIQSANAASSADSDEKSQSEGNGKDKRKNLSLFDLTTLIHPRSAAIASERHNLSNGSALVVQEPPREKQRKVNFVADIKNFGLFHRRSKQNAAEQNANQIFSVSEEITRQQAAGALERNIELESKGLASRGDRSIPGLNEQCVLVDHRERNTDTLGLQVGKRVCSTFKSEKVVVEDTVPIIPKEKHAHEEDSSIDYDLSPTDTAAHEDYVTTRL
Assay [13] can be described thus: serotonin-gated TRPC4 signal block – cell-based, second counter screen, HEK293 TRPC4/5HT1a, Fluo-4, counter-screen for TRPC4 inhibitor project, confirmation (AID 434978;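 active = primary screen active whose calcium signal fell more than 3 SD beyond the full-serotonin control mean in both duplicate plates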;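 as to outcome: serotonin given first at submaximal then at maximal dose after compound preincubation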). The following applies: Fluo-4 calcium flux, at 10 µM, serotonin added to trigger calcium flux; active compounds read high. For orientation: Counterscreens check selectivity or assay interference.
Assay [14] has as its system TRPC4 (mouse), co-expressed with 5HT1a in HEK293. The assay is described as follows: enhancement of serotonin-evoked TRPC4 response – cell-based, second counter screen, HEK293 TRPC4/5HT1a, Fluo-4, counter-screen for TRPC4 potentiator project, confirmation (AID 434979;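 active = signal rise over 3 SD above mean of control wells given weak agonist, in both repeats and first screen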). The note with it: Fluo-4 calcium flux, at 10 µM, serotonin added at its EC20 dose; active compounds read high.

Assay [15] in a line: nonspecific calcium rise without TRPC4 – cell-based, HEK293 mu-opioid receptor line, counter-screen for TRPC4 activator project, confirmation (AID 449723;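 active = hit in primary screen, with calcium signal over 5 SD above buffer well mean in both duplicates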;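 also: counter screen cells carry the mu-opioid receptor alone and lack TRPC4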). The following applies: HEK293 mu-opioid cells, Fluo-4 calcium fluorescence, at 10 µM; active compounds read high.
Assay [16] in a line: nonspecific potentiation of DAMGO calcium response – cell-based, HEK293 mu-opioid receptor line, counter-screen for TRPC4 allosteric potentiator project, confirmation (AID 449724;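 active = calcium signal rise more than 3 SD above the low-dose agonist control mean, in both duplicate plates and the primary screen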;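 also: HEK293 cells carrying mu-opioid receptor only with no TRPC4 channel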). The following applies: HEK293 mu-opioid receptor cells, Fluo-4 calcium flux, at 10 µM, compound added before EC20 DAMGO stimulus; active compounds read high.
Assay [17] is described as follows: nonspecific flux increase, KCNQ1-free cells – parental CHO cells, counter-screen for KCNQ1 potentiator project (AID 493006;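 active = duplicate-averaged activation above buffer control mean plus 5 SD of those controls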). The following applies: parental CHO-K1 cells, FluxOR thallium flux, at 10 µM; active compounds read high.
For assay [18], the target named is Potassium voltage-gated channel subfamily KQT member 1 (Homo sapiens) (UniProt P51787). The assay is described as follows: enhancement of KCNQ1 channel thallium flux – FluxOR thallium flux, CHO cells, duplicates, confirmation (AID 493007;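 active = potentiation averaged over duplicate wells exceeding buffer-only control mean by more than 3 SD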;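 also: cells depolarized by a potassium plus thallium sulfate stimulus after compound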). The note with it: KCNQ1 cell line, FluxOR thallium flux fluorescence, at 10 µM; active compounds read high, % of reference activator effect, buffer zero.
Chain of Potassium voltage-gated channel subfamily KQT member 1 (Homo sapiens) (P51787 whole entry, looked up): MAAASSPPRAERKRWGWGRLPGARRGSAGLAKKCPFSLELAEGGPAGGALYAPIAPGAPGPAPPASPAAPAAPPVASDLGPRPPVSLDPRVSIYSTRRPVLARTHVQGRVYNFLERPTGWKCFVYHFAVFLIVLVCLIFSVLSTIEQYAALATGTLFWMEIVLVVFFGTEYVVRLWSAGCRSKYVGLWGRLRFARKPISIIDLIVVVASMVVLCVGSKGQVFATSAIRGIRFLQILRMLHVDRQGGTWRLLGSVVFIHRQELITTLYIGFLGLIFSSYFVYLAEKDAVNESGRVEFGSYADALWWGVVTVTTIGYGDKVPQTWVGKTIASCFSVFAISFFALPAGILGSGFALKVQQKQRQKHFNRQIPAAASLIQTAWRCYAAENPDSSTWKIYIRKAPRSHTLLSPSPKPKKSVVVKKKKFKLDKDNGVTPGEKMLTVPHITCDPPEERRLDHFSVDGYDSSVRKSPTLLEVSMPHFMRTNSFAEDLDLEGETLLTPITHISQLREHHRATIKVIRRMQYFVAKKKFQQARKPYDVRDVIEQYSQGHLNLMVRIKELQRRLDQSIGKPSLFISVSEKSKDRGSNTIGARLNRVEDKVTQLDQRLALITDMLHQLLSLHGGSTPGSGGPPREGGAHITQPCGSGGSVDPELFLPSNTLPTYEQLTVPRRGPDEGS

The target of assay [19] is Potassium voltage-gated channel subfamily KQT member 2 (Rattus norvegicus) (UniProt O88943). The assay is described as follows: KCNQ2 thallium flux enhancement – KCNQ2-CHO-K1 cells, selectivity assay for KCNQ1 potentiator project (AID 493009;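 active = mean duplicate potentiation above the buffer control mean plus 5 SD of buffer wells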;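 also: assay conditions were tuned for KCNQ1 rather than KCNQ2 modulators; signal is max minus min fluorescence divided by baseline after thallium stimulus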). The note with it: FluxOR thallium flux fluorescence, at 10 µM; active compounds read high, scaled: buffer 0, activator control 100.
Chain of Potassium voltage-gated channel subfamily KQT member 2 (Rattus norvegicus) (O88943 whole entry, looked up): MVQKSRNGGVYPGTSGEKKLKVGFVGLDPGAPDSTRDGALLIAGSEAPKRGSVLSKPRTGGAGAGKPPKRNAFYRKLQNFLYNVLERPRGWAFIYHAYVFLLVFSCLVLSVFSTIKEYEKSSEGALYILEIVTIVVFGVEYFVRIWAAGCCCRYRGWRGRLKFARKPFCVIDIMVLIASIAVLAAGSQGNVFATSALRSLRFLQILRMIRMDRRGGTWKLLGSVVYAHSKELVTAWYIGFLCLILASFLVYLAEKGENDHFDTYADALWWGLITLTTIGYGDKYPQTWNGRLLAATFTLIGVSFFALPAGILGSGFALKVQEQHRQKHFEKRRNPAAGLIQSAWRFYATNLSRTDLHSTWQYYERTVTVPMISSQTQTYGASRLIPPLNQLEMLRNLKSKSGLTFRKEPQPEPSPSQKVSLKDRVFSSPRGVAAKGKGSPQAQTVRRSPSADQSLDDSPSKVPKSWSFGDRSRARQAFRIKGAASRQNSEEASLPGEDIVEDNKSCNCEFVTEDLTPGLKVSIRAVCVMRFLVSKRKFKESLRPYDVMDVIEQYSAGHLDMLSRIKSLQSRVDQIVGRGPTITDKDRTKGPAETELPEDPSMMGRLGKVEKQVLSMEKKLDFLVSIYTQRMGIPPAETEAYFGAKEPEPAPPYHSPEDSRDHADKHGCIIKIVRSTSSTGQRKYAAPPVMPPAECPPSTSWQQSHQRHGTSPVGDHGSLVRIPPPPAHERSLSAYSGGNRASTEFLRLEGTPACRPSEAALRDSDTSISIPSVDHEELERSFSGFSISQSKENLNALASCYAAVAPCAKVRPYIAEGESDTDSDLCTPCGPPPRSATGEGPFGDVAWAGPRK
Assay [20] concerns the target Short transient receptor potential channel 4 (Mus musculus) (UniProt Q9QUQ5). The assay is described as follows: block of DAMGO-driven TRPC4 calcium entry – cell-based, HEK293 TRPC4/mu-opioid, Fluo-4 calcium, dose response (AID 434942;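 active = primary screen inhibitor hit that blocks the TRPC4 channel at some tested dose, yielding a dose curve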).

Broadly, the inhibition is the percentage by which the read-out fell short of the control.

For some of these results: Results with a measured potency or affinity are listed apart. The source made the active and inactive calls.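 The calls were made as follows, unless noted: active = primary screen hit whose fluorescence ratio, in both repeats, exceeds the weak agonist control mean by 3 SD; inactive = the rest.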

Regarding `Cc1nc2c3cc(Cl)ccc3n(CCN3CCCCC3)c2s1`, the outcome in assay [1], in [2], in [3], in [4], in [6] and in assay [7] was inactive. For the same compound, the outcome in assay [8], in assay [10], in assay [11], in assay [12], in assay [14] and in assay [15] was inactive. Besides, the outcome in [16], in assay [17], in [18] and in assay [19] was inactive. For the same compound, the inhibition is 72% (active) in assay [5], 39.5% (active) in assay [9] and 28.7% (active) in [13].
Take `Brc1ccccc1CN1CCN(Cc2c[nH]c3ccccc23)CC1`: the outcome in [1], in assay [2], in assay [3], in assay [4], in assay [6] and in assay [7] was inactive. In addition, the result in assay [8], in assay [10], in [11], in [12], in assay [14] and in [15] was inactive. For the same compound, the outcome in [16], in assay [17], in [18] and in assay [19] was inactive. Besides, the inhibition in assay [5] is 78% (active); in assay [9], 55.5% (active); in [13], 41.8% (active).
For `COc1ccc(N/C(C)=C2/C(=O)C(=O)N(CCO)C2c2ccc([N+](=O)[O-])cc2)cc1` (centres undefined), the result in assay [1], in [2], in assay [5], in [6], in assay [7] and in assay [20] was inactive. In addition, the call in [9], in [10], in assay [11], in assay [12], in assay [13] and in assay [15] was inactive. For the same compound, the outcome in assay [16] was inactive. Further, the potentiation in assay [3] is 189% (active); in assay [4], 150% (active); in assay [14] it was 129% (active).
In the case of `CN(C)CC(CCC(CN(C)C)C(O)(c1ccccc1)c1ccccc1)C(O)(c1ccccc1)c1ccccc1` (centres undefined), the result in assay [1], in [2], in assay [3], in [4], in assay [5] and in assay [6] was inactive. In addition, the result in [7], in assay [8], in [9], in assay [10], in assay [11] and in assay [12] was inactive. For the same compound, the result in assay [13], in [14], in assay [15], in assay [16], in [17] and in assay [18] was inactive. The outcome in [19] was inactive.
`O=C(Nc1ccccc1)C1=C[C@H](C2CCCCC2)C[C@H](OCc2ccc(CO)cc2)O1`: the result in assay [1], in assay [2], in assay [3], in assay [5], in assay [6] and in assay [7] was inactive. The outcome in assay [20], in [9], in [10], in [11], in assay [12] and in assay [13] was inactive. The outcome in [15] and in assay [16] was inactive. For the same compound, the potentiation in assay [4] was 85% (active); in assay [14], 124% (active).
For the compound `N#CC1=C(N)C(C#N)(C#N)C(c2cccnc2)C2CC(c3ccccc3)CC=C12` (centres undefined), the outcome in assay [1], in assay [2], in [3], in [5], in [6] and in [7] was inactive. Moreover, the result in assay [20], in assay [9], in [10], in assay [11], in assay [12] and in assay [13] was inactive. Also, the result in [15] and in assay [16] was inactive. For the same compound, the potentiation is 77% (active) in assay [4] and 9.65% (active) in assay [14].
On to `CC1=NN(c2ccccc2)C(=O)/C1=C/c1c(O)n(-c2ccc(F)c(Cl)c2)[nH]c1=O`, for which the outcome in assay [1], in assay [2], in assay [3], in assay [4], in assay [6] and in assay [7] was inactive. For the same compound, the outcome in assay [8], in [9], in [10], in [11], in [12] and in [14] was inactive. Besides, the result in assay [15], in assay [16], in assay [17], in assay [18] and in [19] was inactive. For the same compound, the results for the inhibition in [5] and in [13] were 97% (active) and 17.1% (active), respectively.
